Laboratory results taken from paper PMC4336329 (PLoS ONE, 2015).
Screen size: about 310,000 compounds; about 14,000 (4.5%) showed an effect of 50% or more. The effect is printed as a negative number. For the sample, strong results were picked, then their nearest neighbours and some compounds at random.

Target: human ether-à-go-go-related gene (hERG) potassium channel (human, UniProt Q12809)
Assay: primary screen, population patch clamp on CHO cells stably expressing hERG; higher = less effect of the substance
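Also: peak tail current of the secondary pulse compared with the same well before compound.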

Chain of human ether-à-go-go-related gene (hERG) potassium channel (Q12809 whole entry, looked up): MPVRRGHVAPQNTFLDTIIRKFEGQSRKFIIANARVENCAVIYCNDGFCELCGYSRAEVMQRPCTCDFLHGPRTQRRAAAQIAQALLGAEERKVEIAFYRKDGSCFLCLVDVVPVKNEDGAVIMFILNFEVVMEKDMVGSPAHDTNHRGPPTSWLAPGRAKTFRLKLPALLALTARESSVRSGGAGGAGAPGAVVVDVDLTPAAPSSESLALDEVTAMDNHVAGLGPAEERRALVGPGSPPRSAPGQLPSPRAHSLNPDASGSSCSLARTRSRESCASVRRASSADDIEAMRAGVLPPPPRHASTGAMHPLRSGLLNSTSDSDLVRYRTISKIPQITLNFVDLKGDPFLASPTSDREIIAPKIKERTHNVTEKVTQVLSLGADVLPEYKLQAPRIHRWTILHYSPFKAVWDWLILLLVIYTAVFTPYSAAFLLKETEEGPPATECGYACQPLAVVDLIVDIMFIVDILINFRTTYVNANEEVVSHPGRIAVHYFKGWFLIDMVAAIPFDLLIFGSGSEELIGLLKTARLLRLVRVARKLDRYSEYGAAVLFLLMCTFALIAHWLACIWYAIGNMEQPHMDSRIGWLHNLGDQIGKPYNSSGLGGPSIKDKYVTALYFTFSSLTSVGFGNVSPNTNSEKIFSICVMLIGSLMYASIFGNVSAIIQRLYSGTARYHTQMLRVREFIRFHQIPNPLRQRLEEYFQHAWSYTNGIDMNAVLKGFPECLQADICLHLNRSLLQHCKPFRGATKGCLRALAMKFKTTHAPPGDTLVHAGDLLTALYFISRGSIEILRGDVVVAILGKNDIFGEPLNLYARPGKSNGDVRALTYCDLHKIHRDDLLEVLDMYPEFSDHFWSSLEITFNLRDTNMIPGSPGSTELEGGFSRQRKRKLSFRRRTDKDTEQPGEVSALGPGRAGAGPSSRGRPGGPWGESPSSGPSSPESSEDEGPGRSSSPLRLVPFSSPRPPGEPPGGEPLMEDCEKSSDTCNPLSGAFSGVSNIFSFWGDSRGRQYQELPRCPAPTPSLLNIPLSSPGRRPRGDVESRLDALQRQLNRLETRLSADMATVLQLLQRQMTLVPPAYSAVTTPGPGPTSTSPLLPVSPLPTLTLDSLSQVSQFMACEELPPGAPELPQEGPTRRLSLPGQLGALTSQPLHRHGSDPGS

Row | SMILES | hERG current change (%, negative = inhibition) at 10uM [%]
1 | O/N=C/c1cn(-c2ccccc2)nc1-c1cccnc1 | -31.6
2 | Cc1ccccc1-n1nc(C(=O)c2cccs2)cc(-c2nc3ccccc3[nH]2)c1=N | -1.9
3 | Cc1ccc(S(=O)(=O)N2CCN(C(=O)CCOc3cc(C)ccc3C)CC2)cc1 | -32.8
4 | O=C(CCN1N=C(c2ccccc2)CCC1=O)NCCCN1CCOCC1 | 21.2
5 | CC(C)C(=O)Nc1ccc(Cc2ccc(NC(=O)C(C)C)c(O)c2)cc1O | -23
6 | O=C(c1c[nH]c2ccccc12)C(O)C(c1ccccc1)N1CCOCC1 (stereo not shown) | -0.703
7 | NS(=O)(=O)c1ccc(NC(=O)COC(=O)c2ccc3c(c2)OCCO3)cc1 | 24
8 | CC1Oc2cc3c(-c4c(O)cc(O)c5c(O)c6c(cc45)OC(C)C(C)C6=O)c(O)cc(O)c3c(O)c2C(=O)C1C (stereo not shown) | 10.8
9 | O=C(c1ccc(COc2ccc(Cl)cc2Cl)o1)N1CCCC1 | -43.1
10 | COC(=O)CSc1nnc(-c2ccccn2)n1Cc1ccco1 | -13.8
11 | CCOc1ccccc1C(=O)NCC(=O)Nc1ncccc1C | 14
12 | CCOC(=O)c1c(CSc2ccccc2)n(C)c2ccc(O)c(CN3CCOCC3)c12 | -46.3
13 | CCCSCCCNC(=O)Cn1cc2c(n1)CCC(C)C2 (stereo not shown) | -12.8
14 | CC(=O)c1ccc(N=Nc2c(C)[nH]n(-c3ccccc3)c2=O)cc1 | 8.59
15 | Cc1[nH]nc2c1C1(CCOCC1)C(C#N)=C(N)O2 | -56.7
16 | CCOc1ccccc1Oc1c(C)oc2cc(OC(=O)N3CCOCC3)ccc2c1=O | 4.41
17 | COc1ccc2c(c1OC)C(=O)N(c1nc(SC)n[nH]1)C2=O | 18.3
18 | C/C(=N\NC(=O)CN1CCN(Cc2ccc(C)cc2)CC1)c1ccncc1 | -74.8
19 | Cc1cccn2c(=O)nc(SCC(=O)NCc3ccco3)nc12 | 1.37
20 | O=C(CN1CCN(c2ccc(F)cc2)CC1)NCc1ccc(F)cc1 | -43.9
21 | CNC(=S)NNC(=O)c1cc(C(C)(C)C)nn1Cc1ccc(F)cc1 | 14.6
22 | COc1ccc(C(=O)C(C)N(C(=O)c2ccc(Cl)cc2Cl)N2C(=O)C3C4C=CC(C4)C3C2=O)cc1 (stereo not shown) | 0.401

Row | SMILES | hERG current change (%, negative = inhibition) at 10uM [%]
23 | Cc1cccc(-n2cc(-c3ccc([N+](=O)[O-])cc3)[nH]c2=S)c1 | -2.96
24 | CC(=O)c1cc(F)c(N2CCN(C(=O)c3ccco3)CC2)cc1C | -18.5
25 | COC(=O)C1=C(C)N(c2cccc(Cl)c2)C(=O)C1 | 9.01
26 | NC(=S)N=Nc1c(O)n(CCCl)c2ccc(Br)cc12 | -27.4
27 | CC(C)n1c(=N)c(C(=O)NCCc2ccccc2)cc2c(=O)n3ccccc3nc21 | -75.1
28 | O=C(CN1CCN(S(=O)(=O)N2CCCCC2)CC1)Nc1ccc(Br)cc1 | -78.2
29 | Cc1ccc(/C=C/C(=O)c2ccccc(=O)c2O)cc1C | -24.6
30 | CSc1ccc(C2NC(=O)c3c(sc4c3CCN(C)C4)N2)cc1 (stereo not shown) | -60.6
31 | CCC(=O)N=c1sc2ccccc2n1-c1ccccc1 | 17.8
32 | COc1ccc(N2CCN(CCCNC(=O)CC3Oc4ccc(C)cc4NC3=O)CC2)cc1 (stereo not shown) | -55.5
33 | CC(C)Oc1cccc(C(=O)Nc2ccc(Br)cc2F)c1 | 7.79
34 | Cc1nn(CC(=O)Nc2ccc(C(=O)N3CCCC3)cc2)c(=O)c2ccccc12 | -1.72
35 | CCOC(=O)N1CCC(N2CCCC(C(=O)c3ccc4cc(OC)ccc4c3)C2)CC1 (stereo not shown) | -74.3
36 | COc1cccc(NC(=O)CSc2ccc3nnc(-c4cccnc4)n3n2)c1 | -37.5
37 | CCOc1ccc(N=Nc2c(C)[nH]n(-c3ccccc3)c2=O)cc1 | 18.6
38 | COc1ccc(/C=N/Nc2cc(C)nc3ccc(OC)cc23)c(OC)c1 | -50.1
39 | O=C(COc1ccccc1)Nc1nc(-c2cccs2)cs1 | 5.72
40 | COc1ccccc1-c1cc(-c2ccc(O)cc2)nc(N)c1C#N | 13.9
41 | CCCCCCCN1C(N(C)C)=NC[C@@H]1Cc1ccccc1 | -80.1
42 | CC(C)OC(=O)CSc1nnc2c(n1)[nH]c1ccc(F)cc12 | 8.22
43 | Cc1ccc(NC(=O)CS(=O)CC(=O)NC2CCN(Cc3ccccc3)CC2)c(C)c1 (stereo not shown) | -3.54
44 | COc1ccccc1C(CNC(=O)c1ccc(-c2ccccc2Cl)o1)N1CCCC1 (stereo not shown) | -72.2

Row | SMILES | hERG current change (%, negative = inhibition) at 10uM [%]
45 | Cc1csc(C(C#N)C(=O)c2ccc(S(=O)(=O)N3CCCC3)cc2)n1 (stereo not shown) | 5.45
46 | Cc1ccc(NC(=O)C2=COCCO2)cc1S(=O)(=O)N1CCOCC1 | -0.0399
47 | C=CCNCCOCCOc1ccc(Cl)cc1C(C)(C)C.O=C(O)C(=O)O | 11.2
48 | Cc1ccc(-n2nc3c(=O)n(CC(=O)NCc4ccc(C)o4)nc(C)c3c2C)cc1 | 13.1
49 | Cl.OCCNc1nc(Nc2ccc(O)cc2)nc2ccccc12 | -28.6
50 | O=C(NCCc1ccc(Cl)cc1)c1nnc(Cc2ccc(Cl)cc2)o1 | 10.1
51 | O=C(NC1CCN(Cc2ccccc2)CC1)c1cccc(S(=O)(=O)Nc2ccc(Br)cc2)c1 | -59.7
52 | CC(=O)c1cc(F)c(N2CCN(C(=O)Cc3ccccc3)CC2)cc1C | -11.5
53 | CN(C)CCCNC(=O)c1cc(C(=O)c2ccccc2F)c[nH]1 | 1.23
54 | COc1ccc(-c2nn(C)c(=O)c3ccccc23)cc1NC(=O)Cn1nc(C)c2ccccc2c1=O | -57.5
55 | CCOC(=O)N1CCN(C(=O)c2cccc(NC3=NC4CS(=O)(=O)CC4S3)c2)CC1 (stereo not shown) | 4.31
56 | CC(C)(C)OC(=O)CNC(=O)c1[nH]cnc1C(=O)NC1CCN(C(=O)OC(C)(C)C)CC1 | -2.67
57 | CCOC(=O)c1c(CN2CCCCC2)oc2ccc(OC)cc12.Cl | -58.4
58 | CCOC(=O)N1CCC(Nc2ccc3nnc(-c4ccccc4)n3n2)CC1 | -82
59 | O=C(CCN1CCN(c2ccccc2F)CC1)Nc1ccccc1Cl | -2.49
60 | Cc1cccc2[nH]c(CN(C)C(=O)CC3C(=O)NCCN3CC(C)(C)C)nc12 (stereo not shown) | 3.23
61 | CC(C)OCCCNC(=O)c1ccc(Br)cc1 | -8.3
62 | CC(C)CCN1CCN(Cc2c(F)cccc2Cl)CC1CCO (stereo not shown) | -21.6
63 | Cc1ccc(C(=O)NC(=S)N2CCN(C)CC2)cc1 | -1.37
64 | Cc1ccc(-n2cccn2)c(CN2CCCC(C(=O)c3sccc3C)C2)c1 (stereo not shown) | -85.4
65 | CCOc1ccc(N(CC(=O)Nc2ccc(OC)cc2)S(=O)(=O)c2c(C)[nH]c(=O)[nH]c2=O)cc1 | 1.99
66 | COc1ccc(-c2nn(C)c(=O)c3ccccc23)cc1CNC(=O)C1CCCCC1 | -56.3

Row | SMILES | hERG current change (%, negative = inhibition) at 10uM [%]
67 | O=C(N/N=C/c1cn(-c2ccccc2)nc1-c1ccc(F)cc1)c1ccc(Br)o1 | 27.7
68 | COc1ccc(C(=O)N2CCN(c3nc4cc(C)ccc4cc3C#N)CC2)c(OC)c1 | -22.8
69 | Cc1cc(C)cc(C(=O)NCC(=O)OCC(=O)c2c(N)n(C)c(=O)n(C)c2=O)c1 | 17.4
70 | Cc1cc(NC(=O)c2cc([N+](=O)[O-])ccc2Cl)no1 | 8.65
71 | COc1ccc(C(CNC(=O)c2oc3ccc(Cl)cc3c2C)N2CCCCC2)cc1 (stereo not shown) | -25.9
72 | Cc1cccc2sc(N3CCN(C(=O)c4cccs4)CC3)nc12 | -9.51
73 | CC1CCCC(NC(=O)COC(=O)c2ccc(N(C)C)cc2)C1C (stereo not shown) | -1.77
74 | COc1ccc(Cl)cc1C(=O)Nn1c(-c2cccs2)nc2ccccc2c1=O | -5.47
75 | CC(C)c1ccc[n+](-c2nc([O-])sc2C=O)c1 | 14.7
76 | O=C(CCCNC(=O)/C(=C/c1ccccc1F)NC(=O)c1ccccc1)OCc1ccccc1 | -5.02
77 | COc1cc(CNCc2ccc(OC)cc2OC)cc(OC)c1.O=C(O)C(=O)O | -29.5
78 | COc1ccc(N2CCN(C(=O)C3CCN(C(=O)c4cccc(Cl)c4)CC3)CC2)cc1 | -29.8
79 | CC(=O)N1c2ccc(S(=O)(=O)N(C)CC(=O)NC3CCCC3)cc2CC1C (stereo not shown) | -23.1
80 | CN(CC(=O)Nc1ccc(Cl)c(Cl)c1)Cc1nnc(-c2ccc(F)cc2)o1 | -63.3
81 | COc1ccccc1N1CCN(CC(O)COc2c(OC)cccc2OC)CC1.Cl (stereo not shown) | -48.4
82 | COc1ccc(/C=N/NC(=O)c2cccc([N+](=O)[O-])c2)cc1OC | 5.28
83 | COCCCN1C2=C(C(=O)CC(C)(C)C2)C(c2ccc(O)c(OC)c2)C2=C1CC(C)(C)CC2=O | 11.2
84 | Cc1ccc(S(=O)(=O)c2c(C)cc(C)[nH]c2=O)cc1 | 20.3
85 | O=C(CCNC(=O)c1ccc(Cl)cc1)Nc1cccc(S(=O)(=O)N2CCCCCC2)c1 | -57.3
